Test results from PubChem BioAssay (EPA / NIEHS).
The source made the active and inactive calls. The calls were made as follows: active = hit-call score of the fitted dose curve at least 0.9, where 1 is the maximum; inactive = score below 0.9.

Key:
[1] = ATG_E_Box_CIS: Attagene CIS-FACTORIAL HepG2 Assay for human Enhancer Box (E-box) (AID 2282936); conditions: HepG2 E-box cis-reporter transcription, actives raise or lower the signal
Method in brief: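 Cells: HepG2 (human liver), transient MRTU transfection. Exposure 24 h. RNA → oligo(dT) RT → PCR → 6-FAM label → HpaI → CE. Activity fitted both directions relative to DMSO.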

[2] = ATG_M_61_CIS: Attagene CIS-FACTORIAL HepG2 Assay for M61 Transcription Factor (Internal Marker) (AID 2282937); conditions: HepG2 Attagene CIS-FACTORIAL M61 internal marker reporter; actives raise or lower the signal
Method in brief: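 Transfect HepG2 with MRTUs; dose 24 h; isolate RNA; reverse-transcribe with DNase I treatment; PCR-amplify, FAM-label and cut with HpaI for 2 h at 37 C; resolve by CE. Bidirectional fitting against DMSO.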

[3] = ATG_M_19_CIS: Attagene CIS-FACTORIAL HepG2 Assay for M19 Transcription Factor (Internal Marker) (AID 2282939); conditions: HepG2 Attagene CIS-FACTORIAL M19 internal marker reporter; actives raise or lower the signal
Method in brief: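 In this multiplexed cell assay, transiently transfected HepG2 reporter units report endogenous transcription-factor activity; after 24 hours of treatment, labelled reporter cDNA fragments are quantified by capillary electrophoresis and fitted bidirectionally against DMSO.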

[4] = ATG_ERE_CIS: Attagene CIS-FACTORIAL HepG2 Assay for Estrogen Response Element (ERE) (AID 2282940); conditions: HepG2 ERE cis-reporter, Attagene RNA transcript; actives raise or lower the signal
Method in brief: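 Measuring endogenous transcription factor output, the assay doses transfected HepG2 cells for 24 hours and quantifies reporter transcripts by fluorescent RT-PCR and capillary electrophoresis, with DMSO as baseline.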

[5] = ATG_Ets_CIS: Attagene CIS-FACTORIAL HepG2 Assay for human Erythroblast Transformation Specific (ETS) (AID 2282941); conditions: HepG2 ETS cis-reporter transcription, actives raise or lower the signal
Method in brief: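 Steps: transfect HepG2 with multiple reporter units; treat compound 24 h; isolate RNA, DNase-treat, reverse-transcribe; PCR-amplify, label with 6-FAM, digest with HpaI; separate by capillary electrophoresis. Activity fitted both directions versus DMSO.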

[6] = ATG_FoxO_CIS: Attagene CIS-FACTORIAL HepG2 Assay for human Forkhead box O (FoxO) (AID 2282943); conditions: HepG2 Attagene cis-reporter, FoxO element, mRNA; actives raise or lower the signal
Method in brief: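 Endogenous transcription factor activity read from multiplexed cis-promoter reporter transcripts in transiently transfected HepG2, 24 h after dosing. Reporter RNA measured via RT-PCR plus capillary electrophoresis of FAM-labeled products; gain or loss relative to DMSO.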

[7] = ATG_GATA_CIS: Attagene CIS-FACTORIAL HepG2 Assay for human GATA Binding Protein (AID 2282944); conditions: HepG2 GATA cis-element reporter, Attagene multiplex mRNA; actives raise or lower the signal
Method in brief: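 Measures endogenous transcription factor-driven reporter mRNA in HepG2 cells transiently carrying cis-regulated constructs. 24 h dosing; RNA via oligo(dT) reverse transcription, PCR, HpaI digestion, capillary electrophoresis; fitted relative to DMSO.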

[8] = ATG_GLI_CIS: Attagene CIS-FACTORIAL HepG2 Assay for human Zinc Finger Protein GLI1 (AID 2282945); conditions: HepG2, Attagene cis-factorial reporter mRNA, GLI element; actives raise or lower the signal
Method in brief: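 Bidirectional curve fits relative to DMSO, using reporter mRNA levels from RT-PCR plus capillary electrophoresis. Cells were HepG2 transiently carrying cis-regulated reporter constructs, harvested 24 h after dosing.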

[9] = ATG_ISRE_CIS: Attagene CIS-FACTORIAL HepG2 Assay for human Interferon Regulatory Factor 1 (IRF1) binding to an Interferon-Stimulated Response Element (ISRE) (AID 2282948); conditions: HepG2 ISRE cis-reporter (Attagene), mRNA transcription readout; actives raise or lower the signal
Method in brief: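 Transfected HepG2 (multiple reporter transcription units, cis elements) dosed 24 h. RNA → oligo(dT) RT → PCR → 6-FAM primer extension → HpaI → CE. DMSO = negative control/baseline.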

[10] = ATG_M_32_CIS: Attagene CIS-FACTORIAL HepG2 Assay for M32 Transcription Factor (Internal Marker) (AID 2282949); conditions: HepG2 Attagene cis-factorial M32 reporter, mRNA; actives raise or lower the signal;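 also: background control marker of the multiplexed CIS panel rather than a real target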
Method in brief: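 Fluorescent capillary electrophoresis peaks of HpaI-digested, FAM-labelled RT-PCR reporter products give the signal. Source: transiently transfected human liver HepG2 cells, 24 h after chemical dosing; bidirectional fitting against DMSO.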

[11] = ATG_M_06_CIS: Attagene CIS-FACTORIAL HepG2 Assay for M06 Transcription Factor (Internal Marker) (AID 2282950); conditions: HepG2 Attagene CIS-FACTORIAL M06 internal marker reporter; actives raise or lower the signal
Method in brief: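 One of many multiplexed endpoints: HepG2 reporter mRNA after 24 h dosing, detected by RT-PCR and capillary electrophoresis fluorescence; gain or loss of signal analysed against DMSO.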

[12] = molecular target: Hypoxia-inducible factor 1-alpha (Homo sapiens) (UniProt Q16665); test: ATG_HIF1a_CIS: Attagene CIS-FACTORIAL HepG2 Assay for human Hypoxia Inducible Factor 1 (HIF1A) (AID 2282951); conditions: HepG2 Attagene cis-factorial HIF1a reporter transcription; actives raise or lower the signal
Method in brief: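 After 24 h chemical exposure of reporter-transfected HepG2 cells, reporter cDNA was PCR-amplified, labelled by 6-FAM primer extension (2 min 95 C, 20 s 68 C, 10 min 72 C), HpaI-cut (2 h, 37 C) and analysed by CE.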

[13] = molecular target: Heat shock factor protein 1 (Homo sapiens) (UniProt Q00613); test: ATG_HSE_CIS: Attagene CIS-FACTORIAL HepG2 Assay for human Heat Shock Transcription Factor 1 (HSE) (AID 2282953); conditions: HepG2 HSE cis-reporter, Attagene RNA transcription; actives raise or lower the signal
Method in brief: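 Using HepG2 with transfected cis-driven reporter constructs, compound effects on endogenous factor activity are scored as reporter mRNA change at 24 h. Detection: RT-PCR, HpaI digestion, capillary electrophoresis; bidirectional fitting to DMSO.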

[14] = ATG_MRE_CIS: Attagene CIS-FACTORIAL HepG2 Assay for human Metal Responsive Element (MRE) (AID 2282954); conditions: HepG2 MRE cis-reporter transcription, Attagene multiplex; actives raise or lower the signal
Method in brief: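 Transient MRTU transfection of HepG2 (FuGene 6); 24 h dosing; total RNA → oligo(dT) RT, PCR, 6-FAM primer extension, HpaI cut, CE. Bidirectional fit vs DMSO.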

[15] = ATG_PBREM_CIS: Attagene CIS-FACTORIAL HepG2 Assay for human Phenobarbital-responsive Enhancer Module (PBREM) (AID 2282955); conditions: HepG2 PBREM cis-reporter, Attagene multiplexed transcription; actives raise or lower the signal
Method in brief: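 Measures endogenous factor action on a phenobarbital-responsive enhancer module. HepG2 transiently carrying cis reporters, 24 h treatment, mRNA read-out by RT-PCR plus capillary electrophoresis.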

[16] = molecular target: Hepatocyte nuclear factor 3-beta (Homo sapiens) (UniProt Q9Y261); test: ATG_FoxA2_CIS: Attagene CIS-FACTORIAL HepG2 Assay for human Forkhead box A2 (FOXA2) (AID 2282942); conditions: HepG2 cis-reporter transcription factor activity, 24 h; actives raise or lower the signal
Method in brief: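 24 h dosing of HepG2 bearing cis-reporter constructs; mRNA readout by RT-PCR/CE fluorescence; bidirectional fit, DMSO baseline.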

[17] = molecular target: Bile acid receptor (Homo sapiens) (UniProt Q96RI1); test: ATG_IR1_CIS: Attagene CIS-FACTORIAL HepG2 Assay for human Nuclear Receptor Subfamily 1 Group H Member 4 (NR1H4), IR1 submotif (AID 2282946); conditions: IR1 reporter transcription, actives raise or lower the signal
Method in brief: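 Cells (human HepG2) carry transiently transfected cis-promoter reporter transcription units. Compounds are incubated 24 h, total RNA is reverse-transcribed and amplified, and labelled fragments are resolved by capillary electrophoresis. Curves use DMSO as baseline.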

[18] = molecular target: Hepatocyte nuclear factor 6 (Homo sapiens) (UniProt Q9UBC0); test: ATG_HNF6_CIS: Attagene CIS-FACTORIAL HepG2 Assay for human Hepatocyte Nuclear Factor 6 (HNF6) (AID 2282952); conditions: HepG2 Attagene cis-factorial HNF6 reporter transcription; actives raise or lower the signal
Method in brief: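 Transiently transfected HepG2 cells expressing cis-regulated reporter transcription units were exposed to chemical for 24 h in a 24-well format. Reporter transcript abundance was determined by fluorescence capillary electrophoresis.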

[19] = ATG_GRE_CIS: Attagene CIS-FACTORIAL HepG2 Assay for human Glucocorticoid Response Elements (GRE) (AID 2282947); conditions: HepG2 GRE cis-reporter, Attagene multiplex mRNA; actives raise or lower the signal
Method in brief: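 Transient MRTU transfection of human HepG2 liver cells; cis-regulated reporters report endogenous factors. 24 h dosing → RNA isolation → RT-PCR → 6-FAM primer extension → HpaI cut → CE fragment analysis. Bidirectional fit, DMSO negative control.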

Measured: AC50

Chain of Bile acid receptor (Homo sapiens) (Q96RI1 whole entry, looked up, the tested form may be a part): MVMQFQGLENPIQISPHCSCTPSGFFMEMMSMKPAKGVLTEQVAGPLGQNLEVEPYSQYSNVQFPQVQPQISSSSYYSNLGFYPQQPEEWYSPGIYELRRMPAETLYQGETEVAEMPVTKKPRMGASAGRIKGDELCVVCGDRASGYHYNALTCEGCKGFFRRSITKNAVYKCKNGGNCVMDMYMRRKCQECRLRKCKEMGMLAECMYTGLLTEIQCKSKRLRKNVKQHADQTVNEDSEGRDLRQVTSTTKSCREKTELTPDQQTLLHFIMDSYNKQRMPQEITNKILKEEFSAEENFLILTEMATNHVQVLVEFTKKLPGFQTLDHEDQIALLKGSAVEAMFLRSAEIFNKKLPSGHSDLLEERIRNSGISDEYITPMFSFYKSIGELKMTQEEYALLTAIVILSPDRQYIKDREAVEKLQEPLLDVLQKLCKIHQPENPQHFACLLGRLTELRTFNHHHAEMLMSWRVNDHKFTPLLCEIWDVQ
Chain of Hypoxia-inducible factor 1-alpha (Homo sapiens) (Q16665 whole entry, looked up): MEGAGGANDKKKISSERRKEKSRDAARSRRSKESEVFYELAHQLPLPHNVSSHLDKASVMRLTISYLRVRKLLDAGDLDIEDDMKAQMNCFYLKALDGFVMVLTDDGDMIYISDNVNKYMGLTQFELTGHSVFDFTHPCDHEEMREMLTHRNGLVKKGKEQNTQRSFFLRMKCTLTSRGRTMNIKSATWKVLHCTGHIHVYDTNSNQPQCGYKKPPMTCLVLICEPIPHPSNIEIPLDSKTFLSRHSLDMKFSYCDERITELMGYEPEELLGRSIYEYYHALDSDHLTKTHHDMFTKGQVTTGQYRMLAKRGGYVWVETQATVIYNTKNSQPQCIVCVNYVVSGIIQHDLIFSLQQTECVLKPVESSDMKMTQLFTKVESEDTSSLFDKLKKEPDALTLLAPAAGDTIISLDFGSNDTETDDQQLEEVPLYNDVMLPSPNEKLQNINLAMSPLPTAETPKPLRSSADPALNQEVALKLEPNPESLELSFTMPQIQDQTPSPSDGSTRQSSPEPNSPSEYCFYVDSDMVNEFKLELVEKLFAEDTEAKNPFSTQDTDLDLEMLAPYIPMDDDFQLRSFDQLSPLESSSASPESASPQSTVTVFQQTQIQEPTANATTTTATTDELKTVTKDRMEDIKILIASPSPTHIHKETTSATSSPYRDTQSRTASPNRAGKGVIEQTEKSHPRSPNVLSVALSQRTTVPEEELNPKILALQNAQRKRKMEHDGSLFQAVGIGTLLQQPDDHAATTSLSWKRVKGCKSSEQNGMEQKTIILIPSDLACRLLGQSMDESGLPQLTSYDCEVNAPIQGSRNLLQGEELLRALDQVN
Chain of Hepatocyte nuclear factor 6 (Homo sapiens) (Q9UBC0 whole entry, looked up): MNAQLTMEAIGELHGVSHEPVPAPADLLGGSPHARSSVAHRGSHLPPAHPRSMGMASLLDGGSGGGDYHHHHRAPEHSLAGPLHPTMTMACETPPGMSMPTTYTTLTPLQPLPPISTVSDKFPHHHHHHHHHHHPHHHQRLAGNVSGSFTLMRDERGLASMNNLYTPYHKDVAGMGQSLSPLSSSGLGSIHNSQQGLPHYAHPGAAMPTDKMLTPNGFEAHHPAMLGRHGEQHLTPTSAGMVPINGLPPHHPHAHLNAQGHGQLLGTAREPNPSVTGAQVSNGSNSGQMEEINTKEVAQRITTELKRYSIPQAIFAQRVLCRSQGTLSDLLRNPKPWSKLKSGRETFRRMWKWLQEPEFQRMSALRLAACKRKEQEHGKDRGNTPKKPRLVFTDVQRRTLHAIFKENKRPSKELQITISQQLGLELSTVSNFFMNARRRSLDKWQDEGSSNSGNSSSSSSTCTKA
Chain of Heat shock factor protein 1 (Homo sapiens) (Q00613 whole entry, looked up): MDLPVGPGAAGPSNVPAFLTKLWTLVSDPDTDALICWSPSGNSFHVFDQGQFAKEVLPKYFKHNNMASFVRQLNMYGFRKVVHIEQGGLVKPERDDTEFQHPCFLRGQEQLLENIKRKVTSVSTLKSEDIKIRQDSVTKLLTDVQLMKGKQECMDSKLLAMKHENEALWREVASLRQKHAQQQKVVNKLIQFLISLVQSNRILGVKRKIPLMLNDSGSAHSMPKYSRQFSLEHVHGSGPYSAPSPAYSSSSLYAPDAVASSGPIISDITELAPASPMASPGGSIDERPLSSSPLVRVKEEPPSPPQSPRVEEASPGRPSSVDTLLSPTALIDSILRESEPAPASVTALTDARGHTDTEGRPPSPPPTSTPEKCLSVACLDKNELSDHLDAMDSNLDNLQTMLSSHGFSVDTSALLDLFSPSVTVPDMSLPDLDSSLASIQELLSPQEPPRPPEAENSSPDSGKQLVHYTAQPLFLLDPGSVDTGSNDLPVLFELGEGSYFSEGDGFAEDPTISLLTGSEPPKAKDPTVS
Chain of Hepatocyte nuclear factor 3-beta (Homo sapiens) (Q9Y261 whole entry, looked up): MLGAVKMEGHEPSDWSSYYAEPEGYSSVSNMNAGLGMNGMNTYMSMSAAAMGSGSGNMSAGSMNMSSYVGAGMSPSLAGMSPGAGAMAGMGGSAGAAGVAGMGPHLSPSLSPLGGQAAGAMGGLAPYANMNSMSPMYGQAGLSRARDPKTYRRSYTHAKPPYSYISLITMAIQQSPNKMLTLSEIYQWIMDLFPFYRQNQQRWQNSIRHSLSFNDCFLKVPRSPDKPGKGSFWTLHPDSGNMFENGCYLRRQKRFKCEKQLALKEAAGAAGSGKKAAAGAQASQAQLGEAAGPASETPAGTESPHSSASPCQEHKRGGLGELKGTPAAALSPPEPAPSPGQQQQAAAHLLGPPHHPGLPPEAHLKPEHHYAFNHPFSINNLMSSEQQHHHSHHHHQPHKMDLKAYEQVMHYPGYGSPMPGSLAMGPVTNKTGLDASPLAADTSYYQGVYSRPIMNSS

O=S(=O)(Oc1ccc(Cl)cc1Cl)c1ccccc1
active: [4] 7.97 µM | [14] 32.8 µM | [15] 7.97 µM
not listed: [16] | [17] | [18] | [19]
inactive: all other assays above

C(=CC=Nc1ccccc1)C=CNc1ccccc1
not listed: [5] | [19]
inactive: all other assays above

CC(=O)Oc1ccc(C(C)=O)cc1
not listed: [3] | [19]
inactive: all other assays above

c1cc(C(c2ccc(OCC3CO3)cc2)C(c2ccc(OCC3CO3)cc2)c2ccc(OCC3CO3)cc2)ccc1OCC1CO1 (configuration not stated)
active: [9] 63.3 µM | [13] 56.5 µM | [14] 50.2 µM
not listed: [11] | [17]
inactive: all other assays above

c1cc(N(CC2CO2)CC2CO2)ccc1OCC1CO1 (configuration not stated)
active: [8] 140 µM | [9] 74.4 µM | [12] 39.6 µM | [13] 152 µM | [14] 31.7 µM
not listed: [5] | [19]
inactive: all other assays above

CC(=O)c1ccc2c(c1)CCCC2
not listed: [10] | [17]
inactive: all other assays above

CC(=O)OCc1ccco1
not listed: [17] | [19]
inactive: all other assays above
